The whole screen tested about 330,000 compounds, of which about 1,400 (0.42%) were called active.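 Rule for the calls: active = inhibition above its plate's threshold, mean inhibition of all tested compounds on the plate plus 3 SD (cut at about 37% in these data); inactive = the rest.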 Shown is part of a subset that was picked to be rich in actives.
What follows are compounds tested against Orexin/Hypocretin receptor type 1 (Homo sapiens) (UniProt O43613) (assay: blockers of orexin-A calcium signaling via HCRTR1 – fluorescence, CHO/OX1R cells, Fluo-8 calcium, primary screen (AID 434989;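 note: 0% = orexin A challenge wells and 100% = SB-334867-A antagonist wells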)). Settings: Fluo-8 calcium fluorescence, at 5 µM, active compounds read high.
Sequence of Orexin/Hypocretin receptor type 1 (Homo sapiens) (O43613 whole entry, looked up): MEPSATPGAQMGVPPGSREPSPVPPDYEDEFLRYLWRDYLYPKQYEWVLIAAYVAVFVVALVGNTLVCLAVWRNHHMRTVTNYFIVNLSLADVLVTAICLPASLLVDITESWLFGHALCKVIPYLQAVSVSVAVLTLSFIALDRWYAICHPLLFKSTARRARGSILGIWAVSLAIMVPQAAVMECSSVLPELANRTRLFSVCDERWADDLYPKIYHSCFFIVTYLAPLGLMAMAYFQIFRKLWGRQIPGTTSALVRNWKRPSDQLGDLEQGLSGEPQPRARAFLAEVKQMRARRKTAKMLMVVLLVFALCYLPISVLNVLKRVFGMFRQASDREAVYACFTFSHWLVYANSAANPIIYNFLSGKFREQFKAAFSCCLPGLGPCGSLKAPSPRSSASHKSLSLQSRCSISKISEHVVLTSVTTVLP

inhibition, inactive:
CC[C@]1(C(=O)OC)[C@H]2C(=O)N(Cc3ccccc3)C(=O)[C@H]2[C@H]2CN=C(SCc3ccc(C#N)cc3)N21 -5.92%
CCn1c(=S)[nH]c2cc(S(=O)(=O)N3CCOCC3)ccc21 -24.1%
C[N+](C)(CCCCCC[N+](C)(C)CCCN1C(=O)c2cccc3cccc(c23)C1=O)CCCN1C(=O)c2cccc3cccc(c23)C1=O -0.77%
O=C(O)c1ccc2c3c(cccc13)C(=O)N(OS(=O)(=O)c1ccccc1)C2=O -7.84%
Cc1noc(C)c1NC(=O)Nc1cccc2c1O[C@H](CN(C)C(=O)Nc1ccccc1)[C@@H](C)CN([C@H](C)CO)C2=O 1.33%
Cc1ccc(S(=O)(=O)Nc2ccc3c(c2)C(=O)N([C@H](C)CO)C[C@@H](C)[C@@H](CN(C)C(=O)Nc2cccc4ccccc24)O3)cc1 1.83%
O=C(COC(=O)c1ccc([N+](=O)[O-])o1)NC12CC3CC(CC(C3)C1)C2 -17.3%
CCn1c(COc2cccc(OC)c2)nnc1SCC(=O)N1CCOCC1 -6.58%
O=C(Cn1ccc2cc(S(=O)(=O)N3CCCC3)ccc21)NCc1ccccc1 -25.5%
COc1ccc(N2CCN(C(CNS(=O)(=O)c3ccc(C)cc3)c3ccccc3)CC2)cc1 (stereo not drawn) -26.8%
COc1ccc(/C=N/NC(=O)c2ccc3c(c2)OCCO3)c(OC)c1 -14.1%
COC(=O)[C@]1(Cc2ccccc2)N[C@H](CN(C)S(=O)(=O)c2ccc(OC(F)(F)F)cc2)[C@@H]2C(=O)N(C)C(=O)[C@@H]21 -30.2%
COc1cccc2sc3cc(NCC[C@@H]4CCCN4C)ccc3c(=O)c12 -2.27%
COc1cc(OC)cc(C(=O)NC(C(=O)N2CCC2)C(C)C)c1 (stereo not drawn) -9.6%
CCN([C@H](CO)C(C)C)S(=O)(=O)c1ccccc1Br 1.51%
CCOC(=O)N1CCN(C(=O)C2CCN(S(=O)(=O)c3cc(Cl)ccc3OCC)CC2)CC1 -21.5%
COc1ccc(CCNC(=O)c2cc3sccc3n2C)cc1OC -27.4%
O=C(COC(=O)CN1C(=O)C2CCCCC2C1=O)Nc1ccc(F)c(F)c1F (stereo not drawn) -8.95%
Cc1ccc(NC(=O)C2CCCN2S(=O)(=O)c2cccc3cccnc23)c(C)c1 (stereo not drawn) -30.7%
Cc1ccc(S(=O)(=O)NCC(=O)NNC(=O)c2ccc(Br)cc2)cc1C -11.2%
O=c1c2ccccc2nc2n1C(CSCc1ccccc1)CS2 (stereo not drawn) -3.31%
COc1ccc(Nc2ccc([N+](=O)[O-])cn2)cn1 -22.9%
CC(=O)Nc1ccc(/C=N/NC(=O)c2cccs2)cc1 18.2%
CC(C)COc1ccc(C(=O)NNC(=O)CCC(=O)c2cccs2)cc1 -18.4%
C[C@H](CO)N1C[C@H](C)[C@H](CN(C)CC2CC2)Oc2ccc(NC(=O)CCN3CCOCC3)cc2C1=O 7.19%
COc1ccc(/C=C/C(=O)OCC(=O)NC2CCCCCC2)cc1OC -27.2%
Fc1ccc2cnc(-c3ccccc3)cc2c1 -19.1%
O=C(CN1C(=O)NC2(CCCCC2)C1=O)NCCc1c[nH]c2ccccc12 -22.5%
C=CCC[C@H](Cc1ccc(F)cc1)C(=O)OC[C@H](C)NC(=O)[C@H](CC=C)CC(=O)N(CCO)Cc1ccccc1 6.31%
O=C(CNC(=O)c1cccnc1)N/N=C/c1cccnc1 1.04%
O=C1CCC/C=C/C[C@@H](CC(=O)N(CCO)Cc2ccccc2)C(=O)NC[C@H](c2ccccc2)O1 -18%
O=c1c2ccccc2nc2n1C(CSc1ccc(F)cc1)CN2 (stereo not drawn) -5.98%
Fc1ccccc1-c1cc2cc3c(cc2cn1)OCO3 38.1%
CCOC(=O)C1=CN(Cc2ccc(Br)cc2)S(=O)(=O)N(C)C1C (stereo not drawn) -12.4%
COC(=O)c1ccc(/C=C/c2c(-c3ccc(OC)cc3)sc3ccccc23)cc1 -6.38%
O=C(NCCN1C(=O)S/C(=C\c2cccnc2)C1=O)c1cccc(OC(F)F)c1 -28.3%
Cc1ccccc1NC(=S)NC(=O)Cc1ccc(Cl)cc1 17.1%
O=C(CSc1ncnc2sccc12)NC1CCS(=O)(=O)C1 (stereo not drawn) -10.8%
C#CCOCCOCCOCCNc1nc(N2CCN(C(=O)[C@H](CCC(=O)O)n3cc(CN)nn3)CC2)nc(N2CCN(C(=O)[C@H](CCC(=O)O)n3cc(CN)nn3)CC2)n1 -6.85%
Cc1ccc(O)c(NC(=O)COc2cc(C)ccc2C)c1 2.38%
O=C(CCNC(=O)c1ccccc1)Nc1nc2ccccc2s1 -8.05%
COc1cccc(CC(=O)OCC(=O)NCc2ccc3c(c2)OCO3)c1 -9.44%
CCCC(=O)NC(Nc1ccccc1OC)C(Cl)(Cl)Cl (stereo not drawn) -0.68%
CCOC(=O)[C@H]1[C@H]2COc3ccccc3[C@@H]2N2C(=O)CN(Cc3ccccc3)C(=O)[C@@]12C -30.6%
CC(=O)c1ccc(NC(=S)NC(=O)CC(C)C)cc1 3.22%
CC(NC(=O)COC(=O)c1ccc2ccccc2n1)c1ccccc1 (stereo not drawn) -14.8%

inhibition, active:
Oc1c(Cl)cc(Cl)c(Cl)c1Cc1c(O)c(Cl)cc(Cl)c1Cl 42.3%
COc1ccc(C(=O)NC2CCCc3c2cnn3-c2cccc(C)c2C)c(OC)n1 (stereo not drawn) 44.8%
Cc1cc(OCCCC(=O)NCCN2C(=O)S/C(=C\c3cccnc3)C2=O)ccc1Cl 94.3%
O=C(CC(O)(C(F)(F)F)C(F)(F)F)Nc1ccc(Cl)c(Cl)c1 62.6%
CCN(CC)S(=O)(=O)c1ccc(N(C)Cc2cccc(OC)c2OC)nc1 39%
Cc1cccc(NC(=O)Nc2cccc(Oc3c(F)c(F)c(F)c(F)c3F)c2)c1 50.4%
NC(N)=N/N=C/c1ccc(OCc2ccc(Cl)cc2Cl)cc1 60%
O=C(Nc1ccc2ccccc2c1)Nc1ccc2snnc2c1 41.4%
N#C/C(=C/c1ccc(N2CCCCC2)o1)C(=O)NCCc1c[nH]c2ccccc12 61.6%
CN(c1ccccc1)c1ccc(/C=c2\s/c(=C(/C#N)C(=O)C(C)(C)C)n(Cc3ccco3)c2=O)cc1 42%
O=C(Nc1ccc(C2CC2(Cl)Cl)cc1)c1cccc([N+](=O)[O-])c1 (stereo not drawn) 45.8%
CC(=O)c1c(C)[nH]c(C(=O)COC(=O)c2cccc(S(=O)(=O)N(C)c3ccccc3)c2)c1C 63.5%

From PubChem BioAssay AID434989 (The Scripps Research Institute Molecular Screening Center, 2010)
